In the supplement of paper PMC10849652:
The full data set covers some 7,900 targets. This sample favours those with a hit. About 0.6% of all pairs of compound and target were hits.

compound: c1cn2cc(-c3ccc4cn[nH]c4c3)nc(Nc3ccc(N4CCOCC4)cc3)c2n1 [entospletinib]; assay: log2 fold change, soluble protein after heating vs DMSO (PISA); higher = thermal stabilisation; K562 cells, 10 uM, 30 min; active = over 0.2 and 3.5 SD of the protein, either way, in both replicates (recomputed)
Method in brief: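 Thermal stability values are relative to control samples and come from duplicates. They are expressed as log2 fold changes. For measurement, K562 cells (2×10^6 cells/mL) received 10 μM compound for 30 min, and aliquots were heated for 3 min over 48°C-58°C, pooled, and extracted at 4°C in PBS with 0.5% NP-40. Soluble protein, the supernatant after 21,000xg for 90 min, was quantified by TMTpro 16plex LC-MS/MS with equalised channel sums.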

Sequence of UniProt Q13825 (Q13825 whole entry, looked up): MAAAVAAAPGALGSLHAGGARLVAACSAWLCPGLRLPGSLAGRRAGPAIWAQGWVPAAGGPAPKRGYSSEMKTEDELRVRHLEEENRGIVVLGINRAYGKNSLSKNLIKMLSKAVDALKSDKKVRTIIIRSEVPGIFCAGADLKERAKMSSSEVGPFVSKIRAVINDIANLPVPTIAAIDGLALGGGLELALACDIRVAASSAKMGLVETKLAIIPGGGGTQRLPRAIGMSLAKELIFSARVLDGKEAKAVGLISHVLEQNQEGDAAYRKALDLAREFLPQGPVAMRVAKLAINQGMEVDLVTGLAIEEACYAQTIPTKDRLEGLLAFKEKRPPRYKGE
Sequence of UniProt Q9H845 (Q9H845 whole entry, looked up): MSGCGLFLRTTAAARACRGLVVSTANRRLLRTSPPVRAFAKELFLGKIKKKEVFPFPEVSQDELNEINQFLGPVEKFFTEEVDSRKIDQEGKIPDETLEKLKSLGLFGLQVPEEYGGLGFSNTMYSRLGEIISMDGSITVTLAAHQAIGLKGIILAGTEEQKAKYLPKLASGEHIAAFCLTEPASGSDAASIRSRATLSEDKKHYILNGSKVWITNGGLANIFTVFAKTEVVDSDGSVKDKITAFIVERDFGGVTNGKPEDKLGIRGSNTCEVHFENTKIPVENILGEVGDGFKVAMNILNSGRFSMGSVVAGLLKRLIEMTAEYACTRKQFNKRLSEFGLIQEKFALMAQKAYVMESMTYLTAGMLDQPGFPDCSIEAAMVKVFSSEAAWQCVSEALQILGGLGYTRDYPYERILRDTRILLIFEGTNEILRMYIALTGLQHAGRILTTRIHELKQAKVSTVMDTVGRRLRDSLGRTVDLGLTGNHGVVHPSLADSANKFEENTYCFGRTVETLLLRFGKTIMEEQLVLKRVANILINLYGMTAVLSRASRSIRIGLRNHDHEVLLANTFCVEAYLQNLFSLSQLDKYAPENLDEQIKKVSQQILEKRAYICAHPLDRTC
Sequence of UniProt Q8IUR7 (Q8IUR7 whole entry, looked up): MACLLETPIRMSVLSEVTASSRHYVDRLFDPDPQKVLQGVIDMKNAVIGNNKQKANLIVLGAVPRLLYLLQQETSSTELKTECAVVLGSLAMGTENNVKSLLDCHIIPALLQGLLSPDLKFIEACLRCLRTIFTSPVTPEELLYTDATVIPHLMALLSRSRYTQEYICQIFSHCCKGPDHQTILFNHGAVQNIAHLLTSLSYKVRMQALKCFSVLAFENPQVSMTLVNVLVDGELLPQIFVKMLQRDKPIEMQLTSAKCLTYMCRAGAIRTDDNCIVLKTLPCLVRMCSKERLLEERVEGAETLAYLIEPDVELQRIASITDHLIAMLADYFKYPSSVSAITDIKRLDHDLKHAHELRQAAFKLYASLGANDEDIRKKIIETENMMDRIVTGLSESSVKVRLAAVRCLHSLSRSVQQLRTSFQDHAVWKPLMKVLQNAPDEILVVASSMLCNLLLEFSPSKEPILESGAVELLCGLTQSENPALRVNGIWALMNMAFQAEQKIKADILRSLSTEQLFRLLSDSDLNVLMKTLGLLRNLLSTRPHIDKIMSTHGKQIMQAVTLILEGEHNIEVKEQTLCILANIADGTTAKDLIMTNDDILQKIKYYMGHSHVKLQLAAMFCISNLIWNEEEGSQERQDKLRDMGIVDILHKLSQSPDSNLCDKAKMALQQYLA
Sequence of UniProt P42330 (P42330 whole entry, looked up): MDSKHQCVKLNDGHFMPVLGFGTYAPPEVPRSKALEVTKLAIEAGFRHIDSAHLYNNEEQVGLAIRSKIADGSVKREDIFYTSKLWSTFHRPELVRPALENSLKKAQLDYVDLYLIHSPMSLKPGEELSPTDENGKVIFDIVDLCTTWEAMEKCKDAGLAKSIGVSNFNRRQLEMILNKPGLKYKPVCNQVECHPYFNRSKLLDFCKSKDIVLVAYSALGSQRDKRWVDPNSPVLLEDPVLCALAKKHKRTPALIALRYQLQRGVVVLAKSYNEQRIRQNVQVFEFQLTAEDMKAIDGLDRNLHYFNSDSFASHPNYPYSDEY
Sequence of UniProt P52895 (P52895 whole entry, looked up): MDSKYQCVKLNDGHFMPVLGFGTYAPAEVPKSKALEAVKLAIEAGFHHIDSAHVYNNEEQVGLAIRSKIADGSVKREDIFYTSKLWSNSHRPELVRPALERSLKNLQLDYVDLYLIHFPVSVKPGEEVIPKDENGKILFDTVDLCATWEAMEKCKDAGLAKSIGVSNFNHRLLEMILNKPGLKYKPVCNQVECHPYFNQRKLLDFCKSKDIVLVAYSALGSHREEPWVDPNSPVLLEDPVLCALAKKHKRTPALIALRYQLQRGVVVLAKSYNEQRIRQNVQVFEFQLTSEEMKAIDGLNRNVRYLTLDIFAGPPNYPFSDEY
Sequence of UniProt Q8TDN6 (Q8TDN6 whole entry, looked up): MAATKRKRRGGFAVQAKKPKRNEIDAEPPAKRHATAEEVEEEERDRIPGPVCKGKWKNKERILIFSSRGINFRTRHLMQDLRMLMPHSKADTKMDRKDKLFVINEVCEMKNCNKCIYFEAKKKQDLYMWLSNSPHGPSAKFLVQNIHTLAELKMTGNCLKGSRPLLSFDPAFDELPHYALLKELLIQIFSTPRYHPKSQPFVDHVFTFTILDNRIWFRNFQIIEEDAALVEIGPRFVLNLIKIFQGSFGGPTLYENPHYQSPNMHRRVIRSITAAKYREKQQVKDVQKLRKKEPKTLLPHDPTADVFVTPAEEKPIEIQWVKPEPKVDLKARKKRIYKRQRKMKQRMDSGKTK
Sequence of UniProt Q9HCU9 (Q9HCU9 whole entry, looked up): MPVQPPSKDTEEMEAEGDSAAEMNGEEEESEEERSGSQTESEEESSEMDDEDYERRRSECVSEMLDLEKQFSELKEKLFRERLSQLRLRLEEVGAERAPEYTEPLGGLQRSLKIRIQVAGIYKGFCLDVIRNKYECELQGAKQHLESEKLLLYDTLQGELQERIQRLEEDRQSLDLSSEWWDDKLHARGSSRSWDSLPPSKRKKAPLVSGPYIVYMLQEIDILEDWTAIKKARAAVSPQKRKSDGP
Sequence of UniProt P55196 (P55196 whole entry, looked up): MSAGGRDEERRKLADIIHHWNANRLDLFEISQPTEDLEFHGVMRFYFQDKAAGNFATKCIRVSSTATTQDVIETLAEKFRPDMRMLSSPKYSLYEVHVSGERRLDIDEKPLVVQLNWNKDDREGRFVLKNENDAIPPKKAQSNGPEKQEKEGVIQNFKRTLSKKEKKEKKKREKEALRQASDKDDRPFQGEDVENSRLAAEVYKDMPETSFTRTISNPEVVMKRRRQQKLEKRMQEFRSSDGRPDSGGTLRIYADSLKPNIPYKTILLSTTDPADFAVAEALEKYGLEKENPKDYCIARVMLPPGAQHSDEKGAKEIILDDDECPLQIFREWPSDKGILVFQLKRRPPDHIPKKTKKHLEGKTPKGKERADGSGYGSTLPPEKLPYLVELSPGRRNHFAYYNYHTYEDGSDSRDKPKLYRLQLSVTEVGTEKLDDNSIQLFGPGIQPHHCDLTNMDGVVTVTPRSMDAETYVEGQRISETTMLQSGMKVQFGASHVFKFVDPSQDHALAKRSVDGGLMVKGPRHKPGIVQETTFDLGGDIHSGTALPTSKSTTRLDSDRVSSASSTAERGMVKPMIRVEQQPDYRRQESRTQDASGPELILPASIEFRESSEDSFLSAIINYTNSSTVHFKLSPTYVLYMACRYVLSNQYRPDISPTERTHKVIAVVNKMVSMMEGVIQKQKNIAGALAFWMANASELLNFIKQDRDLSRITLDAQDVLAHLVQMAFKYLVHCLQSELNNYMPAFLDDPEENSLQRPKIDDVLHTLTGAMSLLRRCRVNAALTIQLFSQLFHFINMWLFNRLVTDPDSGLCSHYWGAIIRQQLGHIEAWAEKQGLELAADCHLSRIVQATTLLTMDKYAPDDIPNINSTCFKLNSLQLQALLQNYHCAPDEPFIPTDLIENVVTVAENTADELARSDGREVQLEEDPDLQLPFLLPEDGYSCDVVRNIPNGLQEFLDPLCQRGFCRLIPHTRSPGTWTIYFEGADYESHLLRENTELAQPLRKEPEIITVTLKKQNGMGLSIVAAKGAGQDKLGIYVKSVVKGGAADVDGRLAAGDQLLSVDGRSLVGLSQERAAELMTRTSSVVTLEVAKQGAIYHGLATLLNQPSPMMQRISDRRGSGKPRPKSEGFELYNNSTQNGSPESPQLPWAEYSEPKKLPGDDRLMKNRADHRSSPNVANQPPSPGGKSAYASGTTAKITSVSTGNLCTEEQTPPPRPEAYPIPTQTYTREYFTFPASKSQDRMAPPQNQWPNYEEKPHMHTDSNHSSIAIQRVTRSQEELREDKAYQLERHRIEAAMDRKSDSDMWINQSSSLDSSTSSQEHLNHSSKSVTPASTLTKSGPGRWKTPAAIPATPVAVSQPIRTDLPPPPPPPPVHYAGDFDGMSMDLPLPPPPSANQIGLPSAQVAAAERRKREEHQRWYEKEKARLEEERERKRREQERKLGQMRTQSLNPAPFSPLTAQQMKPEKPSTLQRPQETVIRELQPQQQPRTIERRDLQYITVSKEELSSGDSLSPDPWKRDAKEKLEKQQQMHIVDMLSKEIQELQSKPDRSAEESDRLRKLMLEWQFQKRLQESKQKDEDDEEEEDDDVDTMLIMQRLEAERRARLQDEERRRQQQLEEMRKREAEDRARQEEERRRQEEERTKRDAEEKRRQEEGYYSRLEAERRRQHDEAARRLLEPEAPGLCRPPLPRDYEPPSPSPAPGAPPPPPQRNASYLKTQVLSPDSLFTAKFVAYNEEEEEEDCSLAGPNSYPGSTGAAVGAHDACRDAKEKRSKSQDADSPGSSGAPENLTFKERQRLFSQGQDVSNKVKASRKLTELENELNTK
Sequence of UniProt Q9NX38 (Q9NX38 whole entry, looked up): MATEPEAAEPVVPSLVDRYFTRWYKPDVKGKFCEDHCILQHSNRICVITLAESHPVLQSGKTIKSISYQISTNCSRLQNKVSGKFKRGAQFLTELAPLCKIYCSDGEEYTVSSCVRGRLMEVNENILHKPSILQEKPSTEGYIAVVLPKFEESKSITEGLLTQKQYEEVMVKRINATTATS

log2 fold change, inactive:
ATP6V1F isoform 2 (UniProt Q16864) 0.027, ABCA4 (UniProt P78363) -0.079, ABITRAM (UniProt Q9NX38) -0.052, ANK2 (UniProt Q01484) 0.016, ATP1A4 (UniProt Q13733) -0.065, AKR1C2 (UniProt P52895) 0.071, BCAP29 isoform 2 (UniProt Q9UHQ4) -0.005, ABCA3 (UniProt Q99758) 0.141, AHSA1 (UniProt O95433) -0.017, ATP7B (UniProt P35670) 0.012, ATP6V1H (UniProt Q9UI12) 0.004, ACAD9 (UniProt Q9H845) 0.02, ACSM3 (UniProt Q53FZ2) -0.004, AGPAT5 (UniProt Q9NUQ2) 0.114, ARMC8 (UniProt Q8IUR7) -0.011, ATP12A isoform 2 (UniProt P54707) -0.003, AKR1C3 (UniProt P42330) -0.011, ABCB6 (UniProt Q9NP58) 0.026, ADD1 isoform 3 (UniProt P35611) 0.007, AUH (UniProt Q13825) -0.068, ABCC5 (UniProt O15440) 0.028, AP4S1 (UniProt Q9Y587) 0.039, BAD (UniProt Q92934) -0.014, ARF4 (UniProt P18085) -0.088, ALG5 (UniProt Q9Y673) -0.005, ARFIP1 (UniProt P53367) -0.109, AFDN isoform 1 (UniProt P55196) -0.028, ACSL1 (UniProt P33121) -0.006, AZI2 (UniProt Q9H6S1) -0.142, ARFGAP2 (UniProt Q8N6H7) 0.007, BCLAF1 (UniProt Q9NYF8) 0.075, BRIX1 (UniProt Q8TDN6) 0.029, BLVRB (UniProt P30043) 0.069, BAIAP2 (UniProt Q9UQB8) -0.012, BRMS1 (UniProt Q9HCU9) 0.078, ASB6 (UniProt Q9NWX5) -0.065, ATP6V0A1 isoform 3 (UniProt Q93050) 0.079, BLOC1S3 (UniProt Q6QNY0) -0.079, ADD3 (UniProt Q9UEY8) 0.046
